Hit rate of the full screen: of about 190,000 compounds, about 1,300 (0.68%) were called active. The sample holds actives, similar compounds and a random draw of the others, so the mix is not that of the screen. Values without a mark were called inactive. No stated cut-off is given here; in the data, active means inhibition above about 50%; inactive means the rest.

For the test, the target named is Mannose-6-phosphate isomerase (Homo sapiens) (UniProt P34949). Nature of the test: MPI inhibition at elevated mannose 6-phosphate – biochemical, fluorescence intensity, high mannose 6-phosphate, primary screen (AID 1220). The settings on record: recombinant PMI enzyme, coupled fluorescence intensity; at 20 µM; hits give high values.
Chain of Mannose-6-phosphate isomerase (Homo sapiens) (P34949 whole entry, looked up): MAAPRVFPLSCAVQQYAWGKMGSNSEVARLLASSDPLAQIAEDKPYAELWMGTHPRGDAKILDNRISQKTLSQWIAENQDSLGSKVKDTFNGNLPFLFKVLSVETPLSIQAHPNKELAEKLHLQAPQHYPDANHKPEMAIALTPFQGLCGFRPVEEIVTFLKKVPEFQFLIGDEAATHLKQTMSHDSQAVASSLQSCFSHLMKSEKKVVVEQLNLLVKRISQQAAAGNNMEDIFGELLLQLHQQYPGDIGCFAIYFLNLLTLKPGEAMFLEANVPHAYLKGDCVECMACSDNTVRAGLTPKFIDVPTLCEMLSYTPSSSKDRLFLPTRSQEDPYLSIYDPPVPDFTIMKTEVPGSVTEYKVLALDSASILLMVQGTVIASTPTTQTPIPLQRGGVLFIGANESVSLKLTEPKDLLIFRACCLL
`CC1=CC(=O)C=C(C)C1=NOC(=O)c1cccc([N+](=O)[O-])c1`: the inhibition was -3%.
On to `COc1cccc(CNc2ccc(F)c(Cl)c2)c1OC`, for which the inhibition was -11%.
Consider `c1ccc(CC2CCN(C3=Nc4cccc5cccc3c45)CC2)cc1`, for which the inhibition is 10.8%.
Consider `O=C(NCc1ccco1)Nc1ccccc1Cl`, for which the inhibition was 5.5%.
As to `COc1ccc(NC(=O)C(c2cc3c(cc2[N+](=O)[O-])OCO3)N(C)Cc2ccccc2)cc1` (stereo not drawn), the inhibition was 54.8% (active).
In the case of `CCCNC(=O)/C=C/c1ccc(S(=O)(=O)Nc2ccccc2OC)cc1`, the inhibition is -3.6%.
To `O=C(Nc1ccccc1)C1=C[C@@H](c2ccc(Br)cc2)C[C@@H](OCCCCO)O1` belongs 12.2%; to `COc1ccc(CCN2C(=O)C3C4C=CC(C4)C3C2=O)cc1OC` (stereo not drawn), 14%; to `O=C(O)c1ccccc1/C=N/Nc1nc(N2CCCCC2)nc(N2CCCCC2)n1`, -0.2%.
As for `CC(Oc1ccc(Br)cc1)C(=O)NCc1ccccn1` (stereo not drawn), the inhibition was -0.8%.
Turning to `CCOC(=O)C1CCCN(c2cc(NCCCO)c([N+](=O)[O-])c3nonc23)C1` (stereo not drawn), the inhibition was 55.2% (active).
The value for `Cc1nnc(SCC(=O)NC2CCS(=O)(=O)C2)n1-c1ccccc1` (stereo not drawn) was -3.2%; that for `COc1ccc2[nH]c(=O)c(CN(CCO)C(=O)NCc3ccccc3)cc2c1` was 3.9%.
To `CCOC(=O)N1CCC(NC(=O)c2ccc3c(c2)N(Cc2ccc(C)cc2)CCS3)CC1` belongs 24.9%.
In the case of `O=C(N/N=C\c1ccc([N+](=O)[O-])o1)C1COc2ccccc2O1` (stereo not drawn), the inhibition is 21.3%.
To `NC(Cc1c[nH]c2ccccc12)C(=O)NCc1ccco1` (stereo not drawn) belongs 55.4% (active); to `CC(C)NS(=O)(=O)c1ccc(NC(=S)NC(=O)c2cccc([N+](=O)[O-])c2)cc1`, -2.9%.
The value for `CCc1n[nH]c(=S)n1/N=C/c1cc(Br)c(OC)cc1OC` was -2.2%; that for `O=[N+]([O-])c1ccc(Cc2ccncc2)cc1` was -1.9%; that for `Cc1csc(NC(=O)c2ccccc2[N+](=O)[O-])n1` was -6.4%.
`Cc1cc(C)nc(SCc2ccc(C(=O)N/N=C/c3cccc(O)c3O)cc2)n1`: the inhibition was 55% (active).
The value for `COc1ccc(Cc2n[nH]c(=S)n2C)cc1Br` was 0.8%.
The value for `CC(C)C(NC(=O)c1ccccc1Cl)C(=O)OCc1nc2scc(-c3ccccc3Cl)c2c(=O)[nH]1` (stereo not drawn) was -15.4%; that for `CC(=O)C1=C(C)OC(N)=C(C#N)C1c1ccncc1` (stereo not drawn) was -5.8%; that for `CC(C)CN(Cc1c(O)ccc2c3c(c(=O)oc12)CCC3)CC(C)C` was 10%.
As for `CC(C)OC(=O)c1ccc(NC(=O)c2ccco2)cc1`, the inhibition is 6.2%.
Regarding `Cc1cc(F)ccc1NCc1cc2c(cc1[N+](=O)[O-])OCO2`, the inhibition is 37.6%.
The value for `CC(=O)Nc1c([N+](=O)[O-])cc2[nH]c(=O)[nH]c2c1[N+](=O)[O-]` was 56.9% (active); that for `O=C(NCc1ccncc1)C1=NN(c2ccccc2)C(=O)CC1` was -91.4%; that for `O=C1NC(c2ccc(-c3ccccc3[N+](=O)[O-])o2)C(C(=O)c2ccc(Cl)cc2)C(O)(C(F)(F)F)N1` (stereo not drawn) was 50.3% (active).
The value for `COc1cc(N2CCCC2)ccc1[N+](=O)[O-]` was 19.4%; that for `CCC(NC(C)C)C(O)c1ccc(O)c(O)c1` (stereo not drawn) was 61.2% (active).
Take `Cc1ccc2cc(C#N)c(N3CCCC3)nc2c1C`: the inhibition was -56.8%.
To `Cc1cccc(OCC(=O)OCC(=O)c2c(N)n(C)c(=O)n(C)c2=O)c1C` belongs 3.8%; to `CCOc1cc(NC(=S)NCC2CCCO2)c(OCC)cc1NC(=O)c1cccc(F)c1` (stereo not drawn), 53.7% (active); to `CCn1c(CSCc2ccc(Cl)cc2)n[nH]c1=S`, -10.7%.
The value for `N#CC1=C2SCN(c3ccccc3)CN2C(=O)CC1c1c(Cl)cccc1Cl` (stereo not drawn) was 23.8%; that for `Clc1ncc(CSc2ccccc2)s1` was -2.5%.
The value for `CCCCC(=O)NC(c1ccco1)c1c(O)ccc2ccccc12` (stereo not drawn) was 30.3%; that for `Cc1cc[n+](-c2nc3ccccc3nc2C(=C=[N-])C#N)cc1` was 51.9% (active); that for `O=C(NC1CCCc2ccccc21)c1ccc2c(c1)OCO2` (stereo not drawn) was 8.7%.
On to `Cc1nc2sccn2c1P(c1c(C)nc2sccn12)c1c(C)nc2sccn12`, for which the inhibition was -5.7%.
To `Cc1ccc(NC(=O)CCNC(=O)c2ccco2)cc1F` belongs -1.2%.
Take `CCCCC1(Cc2ccc(OC)c([N+](=O)[O-])c2)C(=O)N(c2ccccc2)N(c2ccccc2)C1=O`: the inhibition is 11%.
Take `COc1ccc(C(=O)/C=C/c2ccc(OC)c(O)c2)c(F)c1`: the inhibition was 62.5% (active).
The value for `CC1(C)C(=O)NCCN1C(=O)CCCC(=O)O` was 2.6%; that for `CCN(CC)c1ccc(/C=N/Nc2cccc(C)c2)c(O)c1` was -62.5%.
The value for `C=CCNC(=S)N1CCN(c2ncc3c(=O)c(C(=O)O)cn(CC)c3n2)CC1` was 14.8%; that for `COc1cc(/C=C(\C#N)c2nc3ccccc3s2)cc([N+](=O)[O-])c1O` was 71.2% (active).
To `COc1ccc(C2CC(c3ccc(OC)cc3)n3nc(NC(=O)c4ccco4)nc3N2)cc1` (stereo not drawn) belongs 3.4%; to `COc1cccc2c1OCC(C(=O)OCc1cccnc1)=C2`, 3.9%; to `COCc1cc(C)nc(N/N=C/c2ccc(-c3ccc(C(=O)O)c(Cl)c3)o2)c1C#N`, -2.9%.
Turning to `COCc1cc(C)nc(N/N=C/c2ccc(-c3cc(C(=O)O)ccc3Cl)o2)c1C#N`, the inhibition is -8.6%.
In the case of `COCc1cc(C)nc(N/N=C/c2ccc(-c3ccc(Cl)cc3[N+](=O)[O-])o2)c1C#N`, the inhibition is 55.9% (active).
The value for `O=C1CCc2cc(S(=O)(=O)NC(C(=O)N3CCN(c4ccccn4)CC3)c3ccccc3)ccc2N1` (stereo not drawn) was -3.8%; that for `CNCC/C=C1/c2ccccc2CSc2ccccc21` was 14.2%; that for `COc1ccc(N2CCC(CNC(=O)Nc3ccc(OC)cc3OC)C2)cc1` (stereo not drawn) was 55.7% (active).
The value for `CCNC(=O)Nc1ccc(OC)cc1OC` was -3.8%; that for `CCOc1ccc(NC(=O)NCC2CCN(c3ccc(OC)cc3)C2)cc1` (stereo not drawn) was 22.5%; that for `COc1ccc(NC(=O)NCc2ccncc2)c(OC)c1` was 3.6%.
The value for `COc1ccc(N2CCC(CNC(=O)Nc3ccc(Cl)cc3)C2)cc1` (stereo not drawn) was 46.2%; that for `COc1ccc(N2CCC(CNC(=O)Nc3ccc(C)c(C)c3)C2)cc1` (stereo not drawn) was 52.6% (active); that for `CCSc1nnc(NC(=O)C(C)(C)C)s1` was 2%.
Consider `CCO[C@@H]1OC(C(=O)NCc2ccccc2)=C[C@H](C2CC2)[C@H]1CCCO`, for which the inhibition was -7.4%.
As for `Cc1nc(N)[nH]c(=O)c1CCC(=O)OCC(C)C`, the inhibition was -23.1%.
As to `Nc1ccc2c(c1)sc1ccccc12`, the inhibition is 55.2% (active).
The value for `Nc1ccc2nc(-c3ccccc3)sc2c1` was 26.8%; that for `Nc1c([N+](=O)[O-])c(=O)sc2ccccc12` was -0.6%.
Regarding `Cc1c(C(=O)NCCc2ccc(S(N)(=O)=O)cc2)cccc1[N+](=O)[O-]`, the inhibition was -0.5%.
Regarding `CCCN1C/C(=C/c2cccc([N+](=O)[O-])c2)C(=O)/C(=C/c2cccc([N+](=O)[O-])c2)C1`, the inhibition is -2.8%.
The value for `N#CC1=C2SCN(Cc3ccco3)CN2C(=O)CC1c1ccccc1F` (stereo not drawn) was 15%.
For the compound `COc1ccc2ccccc2c1C1CC(=O)N2CN(Cc3ccco3)CSC2=C1C#N` (stereo not drawn), the inhibition was 62.9% (active).
The value for `N#CC1=C2SCN(Cc3ccco3)CN2C(=O)CC1c1cccc2ccccc12` (stereo not drawn) was 68.8% (active); that for `COc1ccc(N2CSC3=C(C#N)C(c4cccc(OC)c4OC)CC(=O)N3C2)cc1` (stereo not drawn) was -24.3%; that for `Cc1ccc(/C=C/C(=O)O)cc1S(=O)(=O)NCCCC(=O)O` was 0.6%.
The value for `O=C(CCN1C(=O)C2C3C=CC(C3)C2C1=O)N1CCN(c2ccc([N+](=O)[O-])cc2)CC1` (stereo not drawn) was 21.6%.
The value for `CCC(=O)Nc1nc2nc(-c3ccccc3)cc(-c3ccccc3)n2n1` was 0.3%; that for `Cc1ccc(O)c(NC(=S)NC(=O)/C=C/c2ccco2)c1` was -3.9%; that for `Cc1cc(=O)oc2cc(OCc3ccc(C(=O)N4CCN(c5ccccc5)CC4)cc3)ccc12` was 10.2%.
`CCC(C)NC(=O)CNC(=S)N(Cc1ccccc1F)C1CCCCC1` (stereo not drawn): the inhibition was 6.1%.
Take `COc1ccc(NC(=O)CSc2nnc(-c3cccnc3)n2Cc2ccco2)c(OC)c1`: the inhibition was 8%.
As for `c1ccc(OCCN2CCN(Cc3nc(-c4ccc5c(c4)OCO5)no3)CC2)cc1`, the inhibition is -4.3%.
The value for `CC(=O)Nc1ccc(NC(=O)CC2Nc3cccc4cccc(c34)NC2=O)cc1` (stereo not drawn) was -5.1%.
With `O=C(CC1Nc2cccc3cccc(c23)NC1=O)Nc1ccccc1` (stereo not drawn), the inhibition was 39%.
To `O=C(CC1Nc2cccc3cccc(c23)NC1=O)Nc1ccc(F)cc1` (stereo not drawn) belongs 54% (active).
The value for `Brc1ccc(/C=N/c2nc3ccccc3n2CCN2CCOCC2)cc1` was 9.4%; that for `C#CCn1c(=NC(=O)c2ccc(S(=O)(=O)N3CCCc4ccccc43)cc2)sc2cc(S(N)(=O)=O)ccc21` was 20.9%; that for `C=CCn1c(=NC(=O)c2ccc(S(=O)(=O)N3CCCc4ccccc43)cc2)sc2cc(S(N)(=O)=O)ccc21` was 59.2% (active).
To `C=CCn1c(=NC(=O)c2ccc(S(=O)(=O)N3CCc4ccccc4C3)cc2)sc2cc(S(N)(=O)=O)ccc21` belongs 1.8%.
With `N/C(=N\OC(=O)Oc1ccccc1)c1cccc([N+](=O)[O-])c1`, the inhibition is -8.6%.
The value for `CCOC(=O)c1cc(NC(=O)Nc2ccccc2OC)c(C)nc1C` was 6%; that for `CCCCCn1c(N)c(-c2nc3ccccc3o2)c2c([N+](=O)[O-])nn(C)c(=O)c21` was -0.9%.
In the case of `Cc1noc2ncnc(Oc3ccccc3Cl)c12`, the inhibition is 0%.
To `COc1cccc(CN(C)C(=S)Nc2cccc(C)c2)c1` belongs 0.1%; to `Cc1ccc(NCC(=O)N/N=C/c2cc3ccccc3nc2Cl)cc1`, 57.6% (active).
As for `O=C(COc1cccc(Cl)c1)N/N=C\c1cc2ccccc2nc1Cl`, the inhibition is -3.2%.
To `O=C(CN1CCOCC1)N/N=C/c1cc2ccccc2nc1Cl` belongs 15.9%; to `O=C(CN1CCCCC1)N/N=C/c1cc2ccccc2nc1Cl`, -10.7%.
With `Cc1ccccc1OCC(=O)N/N=C/c1cc2ccccc2nc1Cl`, the inhibition is 9.1%.
Consider `Cc1ccc(NCC(=O)N/N=C/c2cc(O)ccc2[N+](=O)[O-])cc1`, for which the inhibition is 57.6% (active).
To `O=C(CNc1ccc2ccccc2c1)N/N=C/c1cc2ccccc2nc1Cl` belongs 67.5% (active); to `Cc1ccc(NCC(=O)N/N=C\c2cccc(O)c2)cc1`, 18.7%.
The value for `Cc1ccc(NCC(=O)N/N=C\c2ccc([N+](=O)[O-])o2)cc1` was -1.6%.

A word on the inhibition: it is the relative decrease from the control value, in per cent.

The record behind these values is PubChem BioAssay AID1220 (Sanford-Burnham Center for Chemical Genomics, 2008).
